For nine compounds, outcome and AC50 results are on record in PubChem BioAssay (EPA / NIEHS).

Read-out in assay [1]: Macrophage colony-stimulating factor (MCSF), CSF1 (gene 1435)
The assay is described as follows: BSK_LPS_MCSF: BioMAP Diversity Plus: LPS Assay for Macrophage colony-stimulating factor (MCSF) Biomarker Activity (AID 2283083). The settings on record: primary human HUVEC with PBMC; actives raise or lower the signal. A digest of the protocol: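 HUVEC + PBMC co-culture (human primary), 24 h post-dose; M-CSF by ELISA; gain/loss of signal fitted bidirectionally vs DMSO baseline.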

Read-out in assay [2]: Tissue Factor, F3 (gene 2152)
Nature of the assay: BSK_LPS_TissueFactor: BioMAP Diversity Plus: LPS Assay for Tissue Factor Biomarker Activity (AID 2283084). The settings on record: primary human HUVEC with PBMC; actives raise or lower the signal. A digest of the protocol: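 HUVEC/PBMC co-culture, LPS-activated; CD142 ELISA read 24 h post-dose; bidirectional curve fit vs DMSO negative control.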

Read-out in assay [3]: Tumor necrosis factor (Homo sapiens) (UniProt P01375)
The assay is described as follows: BSK_LPS_TNFa: BioMAP Diversity Plus: LPS Assay for Tumour Necrosis Factor alpha (TNFa) Biomarker Activity (AID 2283085).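 For AC50: TNFa protein level quantified by ELISA in the co-culture.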 The settings on record: primary human HUVEC with PBMC; actives raise or lower the signal. A digest of the protocol: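 TNFa was quantified by ELISA in LPS-activated co-cultures of human endothelial cells and PBMC, 24 h post-dosing. Both increases and decreases versus DMSO were fitted.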

Read-out in assay [4]: Vascular cell adhesion molecule 1 (VCAM1), VCAM1 (gene 7412)
Nature of the assay: BSK_LPS_VCAM1: BioMAP Diversity Plus: LPS Assay for Vascular cell adhesion molecule 1 (VCAM1) Biomarker Activity (AID 2283086). The settings on record: primary human HUVEC with PBMC; actives raise or lower the signal. In short, it runs like this: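 VCAM-1 quantified by ELISA in an LPS-activated co-culture of human endothelial cells and peripheral blood mononuclear cells, read 24 h post-treatment. Fitted in both directions versus DMSO; parallel SRB staining flags overt cytotoxicity.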

Read-out in the next assay: CD38, CD38 (gene 952)
The assay is described as follows: BSK_SAg_CD38: BioMAP Diversity Plus: SAg Assay for CD38 Biomarker Activity (AID 2283087). The settings on record: primary human HUVEC with PBMC; actives raise or lower the signal. A digest of the protocol:
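CD38 quantified by ELISA (fluorescence) in a superantigen-activated endothelial cell–PBMC co-culture at 24 h post-dose. Activity fitted in both directions relative to DMSO; parallel SRB and Alamar Blue cytotoxicity read-outs.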

Read-out in another assay: CD40, CD40 (gene 958)
Nature of the assay: BSK_SAg_CD40: BioMAP Diversity Plus: SAg Assay for CD40 Biomarker Activity (AID 2283088). The settings on record: primary human HUVEC with PBMC; actives raise or lower the signal. A digest of the protocol: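 HUVEC/PBMC co-culture, 24 h post-dose; CD40 by ELISA, fluorescence intensity; bidirectional fit vs DMSO negative control.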

Read-out in a further assay: CD69, CD69 (gene 969)
Nature of the assay: BSK_SAg_CD69: BioMAP Diversity Plus: SAg Assay for CD69 Biomarker Activity (AID 2283089).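 For AC50: cell surface CD69 protein quantified by ELISA with fluorescence detection.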 The settings on record: primary human HUVEC with PBMC; actives raise or lower the signal. In short, it runs like this: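 Endothelial/PBMC co-culture; chemical added; 24 h incubation; CD69 ELISA with fluorescence detection; bidirectional fit vs DMSO.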

Read-out in assay [5]: Monocyte Chemoattractant Protein-1 (MCP1), CCL2 (gene 6347)
The assay is described as follows: BSK_SAg_MCP1: BioMAP Diversity Plus: SAg Assay for Monocyte Chemoattractant Protein-1 (MCP1) Biomarker Activity (AID 2283090). The settings on record: primary human HUVEC with PBMC; actives raise or lower the signal. A digest of the protocol: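 Values derive from bidirectional fitting of ELISA-measured MCP1 against DMSO controls. Readings were taken 24 h after dosing human vascular endothelial cells co-cultured with peripheral blood mononuclear cells under superantigen stimulation.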

Read-out in assay [6]: E-selectin (Homo sapiens) (UniProt P16581)
The assay is described as follows: BSK_SAg_Eselectin: BioMAP Diversity Plus: SAg Assay for Eselectin Biomarker Activity (AID 2283091). The conditions noted are these: primary human HUVEC with PBMC; actives raise or lower the signal. In short, it runs like this: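 E-selectin ELISA readout at 24 h post-dosing in human umbilical vein endothelial cell/PBMC co-culture; gain or loss of signal fitted relative to DMSO baseline.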

Read-out in assay [7]: Monokine induced gamma interferon (MIG), CXCL9 (gene 4283)
Nature of the assay: BSK_SAg_MIG: BioMAP Diversity Plus: SAg Assay for Monokine induced gamma interferon (MIG) Biomarker Activity (AID 2283092). The settings on record: primary human HUVEC with PBMC; actives raise or lower the signal. In short, it runs like this: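 Measures CXCL9 protein by ELISA in a human vascular primary-cell co-culture (umbilical vein endothelium with PBMC) 24 h after chemical addition. Activity is scored up or down from the DMSO control.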

Assay [8] in a line: BSK_SAg_PBMCCytotoxicity: PBMC Cytotoxicity Assessment in the BioMAP Diversity Plus: SAg Assay (AID 2283093).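 For AC50: PBMC superantigen activated with SEB plus TSST-1 one hour after compound addition.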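 Note: fitted both ways against DMSO so a hit may be loss or gain of signal.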 The conditions noted are these: primary human HUVEC with PBMC. In short, it runs like this: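 PBMC viability by Alamar Blue reduction, fluorescence read at 546/580 nm after 6 h dye exposure. Cells were dosed 1 h before SEB plus TSST-1 activation (20 ng/mL final each), then held 90 h; endothelial/PBMC human co-culture.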

Read-out in assay [9]: Interleukin-8 (IL8), CXCL8 (gene 3576)
The assay is described as follows: BSK_SAg_IL8: BioMAP Diversity Plus: SAg Assay for Interleukin-8 (IL8) Biomarker Activity (AID 2283094). The conditions noted are these: primary human HUVEC with PBMC; actives raise or lower the signal. In short, it runs like this: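 ELISA readout of IL-8 from a superantigen-activated endothelial/PBMC primary human co-culture, taken 24 h post-dosing and fitted in both directions against DMSO; parallel SRB total-protein staining flags overt cytotoxicity.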

A short description of assay [10]: BSK_SAg_SRB: Viability Assessment in the BioMAP Diversity Plus: SAg Assay (AID 2283096).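 Note: cells read one day after compound addition; hits may be either gain or loss of signal compared with DMSO.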 The conditions noted are these: primary human HUVEC with PBMC. In short, it runs like this:
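Compounds were added to a human vascular co-culture of umbilical vein endothelium and PBMC. After 24 h, parallel cultures were fixed with 10% TCA, stained with 0.1% sulforhodamine B and read at 560 nm. Gain or loss of signal was fitted relative to DMSO.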

Assay [11] addresses human CYP19A1, CYP19A1 (gene 1588) (UniProt P11511). Nature of the assay: NVS_ADME_hCYP19A1: NovaScreen (NVS) CYP450-related Enzyme Activity (ADME) Assay for human CYP19A1 (AID 2283098; active = hit-call score of the fitted dose curve at least 0.9, where 1 is the maximum). A digest of the protocol: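 Fluorescence intensity read-out; activity taken as signal loss relative to acetonitrile vehicle. Extracted enzyme, specific substrate, no cells, 0.5 h exposure. Duplicate single-point screen at 10 uM, then concentration–response follow-up for actives.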

For assay [12], the target named is human CYP2B6, CYP2B6 (gene 1555) (UniProt P20813). The assay is described as follows: NVS_ADME_hCYP2B6: NovaScreen (NVS) CYP450-related Enzyme Activity (ADME) Assay for human CYP2B6 (AID 2283101; active = hit-call score of the fitted dose curve at least 0.9, where 1 is the maximum). A digest of the protocol: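 Recombinant protein, specific fluorescent substrate, read at 1 h post-dosing. Primary: single 10 uM, duplicate; follow-up: concentration series. Activity = signal loss vs acetonitrile baseline, with positive and negative controls on every plate.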

Assay [13] has as its target human CYP1A2, CYP1A2 (gene 1544) (UniProt P05177). Nature of the assay: NVS_ADME_hCYP1A2: NovaScreen (NVS) CYP450-related Enzyme Activity (ADME) Assay for human CYP1A2 (AID 2283102; active = hit-call score of the fitted dose curve at least 0.9, where 1 is the maximum;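 note: potency for inhibition since loss of fluorescence marks reduced CYP1A2 activity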). A digest of the protocol: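 Fluorescence-intensity enzyme activity read-out, taken 0.5 h post-dosing, using insect-cell-derived recombinant CYP1A2 and specific fluorescent substrate. Acetonitrile served as negative control/baseline. Single-concentration duplicate screen at 10 uM, then concentration-response follow-up.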

Assay [14] deals with human CYP2A6, CYP2A6 (gene 1548) (UniProt P11509). Nature of the assay: NVS_ADME_hCYP2A6: NovaScreen (NVS) CYP450-related Enzyme Activity (ADME) Assay for human CYP2A6 (AID 2283099; active = hit-call score of the fitted dose curve at least 0.9, where 1 is the maximum). A digest of the protocol:
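Insect-cell-expressed human CYP2A6 enzyme activity measured by fluorescence intensity 0.5 hour post-dosing. Compounds screened at 10 uM in duplicate, then hits tested singly in concentration series (max 20 uM); acetonitrile baseline.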

Inconclusive results are not listed. The source made the active and inactive calls. Rule for the calls, unless noted: active = hit-call score of the fitted dose curve at least 0.9, where 1 is the maximum; inactive = score below 0.9.

Tumor necrosis factor (Homo sapiens), sequence (P01375 whole entry, looked up): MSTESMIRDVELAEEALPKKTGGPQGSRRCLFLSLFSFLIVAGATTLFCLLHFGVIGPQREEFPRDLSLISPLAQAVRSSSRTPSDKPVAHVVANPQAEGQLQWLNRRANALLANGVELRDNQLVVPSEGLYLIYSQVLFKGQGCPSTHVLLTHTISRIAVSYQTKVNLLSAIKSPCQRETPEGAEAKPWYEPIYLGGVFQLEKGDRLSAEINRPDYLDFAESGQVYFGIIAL
E-selectin (Homo sapiens), sequence (P16581 whole entry, looked up): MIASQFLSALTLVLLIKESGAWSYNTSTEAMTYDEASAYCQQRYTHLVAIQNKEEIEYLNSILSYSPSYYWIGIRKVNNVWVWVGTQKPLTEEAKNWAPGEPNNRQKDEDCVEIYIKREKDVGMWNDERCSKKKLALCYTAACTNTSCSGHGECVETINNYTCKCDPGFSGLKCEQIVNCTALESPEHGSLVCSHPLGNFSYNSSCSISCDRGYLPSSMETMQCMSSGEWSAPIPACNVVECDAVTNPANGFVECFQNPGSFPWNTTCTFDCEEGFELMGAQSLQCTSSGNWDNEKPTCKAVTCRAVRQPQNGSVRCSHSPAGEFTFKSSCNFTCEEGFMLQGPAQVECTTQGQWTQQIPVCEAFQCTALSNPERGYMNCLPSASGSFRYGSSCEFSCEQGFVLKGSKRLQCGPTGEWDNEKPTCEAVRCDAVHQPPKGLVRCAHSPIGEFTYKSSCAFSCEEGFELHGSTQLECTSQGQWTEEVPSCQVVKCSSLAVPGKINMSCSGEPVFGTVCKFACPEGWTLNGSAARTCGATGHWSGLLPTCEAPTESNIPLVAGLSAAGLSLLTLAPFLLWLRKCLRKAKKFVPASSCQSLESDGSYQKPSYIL
human CYP2B6, CYP2B6 (gene 1555), sequence (P20813 whole entry, looked up): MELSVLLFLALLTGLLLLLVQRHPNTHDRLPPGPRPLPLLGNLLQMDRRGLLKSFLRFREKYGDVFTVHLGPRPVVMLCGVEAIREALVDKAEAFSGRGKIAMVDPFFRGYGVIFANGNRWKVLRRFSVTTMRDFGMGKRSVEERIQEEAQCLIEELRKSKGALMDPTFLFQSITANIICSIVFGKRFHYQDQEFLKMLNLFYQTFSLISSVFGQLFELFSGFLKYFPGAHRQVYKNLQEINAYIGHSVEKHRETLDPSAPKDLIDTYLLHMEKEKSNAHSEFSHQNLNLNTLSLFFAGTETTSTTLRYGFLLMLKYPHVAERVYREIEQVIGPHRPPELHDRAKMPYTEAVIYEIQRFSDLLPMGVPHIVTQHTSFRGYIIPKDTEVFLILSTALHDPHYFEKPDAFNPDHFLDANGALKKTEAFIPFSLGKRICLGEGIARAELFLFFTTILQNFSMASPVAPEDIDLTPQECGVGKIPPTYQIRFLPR
human CYP1A2, CYP1A2 (gene 1544), sequence (P05177 whole entry, looked up): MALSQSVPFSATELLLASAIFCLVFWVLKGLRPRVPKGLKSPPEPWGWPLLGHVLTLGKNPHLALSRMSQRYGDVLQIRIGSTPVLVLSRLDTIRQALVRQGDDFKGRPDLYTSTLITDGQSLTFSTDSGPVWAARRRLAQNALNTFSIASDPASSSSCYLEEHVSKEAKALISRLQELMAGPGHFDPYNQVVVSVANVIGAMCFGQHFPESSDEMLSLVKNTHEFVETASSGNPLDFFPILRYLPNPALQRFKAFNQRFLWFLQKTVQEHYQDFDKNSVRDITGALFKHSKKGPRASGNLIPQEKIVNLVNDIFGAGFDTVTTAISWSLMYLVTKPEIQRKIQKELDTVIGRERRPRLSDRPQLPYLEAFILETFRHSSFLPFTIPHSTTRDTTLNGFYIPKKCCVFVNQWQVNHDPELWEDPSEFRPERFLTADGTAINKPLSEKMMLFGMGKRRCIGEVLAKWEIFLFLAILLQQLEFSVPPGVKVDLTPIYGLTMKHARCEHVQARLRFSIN
human CYP19A1, CYP19A1 (gene 1588), sequence (P11511 whole entry, looked up): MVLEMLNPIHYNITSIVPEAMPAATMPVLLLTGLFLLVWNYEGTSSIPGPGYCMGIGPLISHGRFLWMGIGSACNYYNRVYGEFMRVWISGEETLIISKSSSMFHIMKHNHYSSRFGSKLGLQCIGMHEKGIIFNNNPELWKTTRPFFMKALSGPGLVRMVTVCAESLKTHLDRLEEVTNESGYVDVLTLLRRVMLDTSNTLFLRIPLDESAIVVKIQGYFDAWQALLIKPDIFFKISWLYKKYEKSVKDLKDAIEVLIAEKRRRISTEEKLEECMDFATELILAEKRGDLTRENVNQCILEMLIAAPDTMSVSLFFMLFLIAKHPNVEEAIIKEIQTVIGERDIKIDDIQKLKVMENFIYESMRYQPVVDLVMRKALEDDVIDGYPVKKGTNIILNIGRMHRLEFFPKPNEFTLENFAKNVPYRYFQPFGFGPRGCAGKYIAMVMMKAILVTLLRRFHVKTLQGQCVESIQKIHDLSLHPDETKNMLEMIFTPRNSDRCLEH
human CYP2A6, CYP2A6 (gene 1548), sequence (P11509 whole entry, looked up): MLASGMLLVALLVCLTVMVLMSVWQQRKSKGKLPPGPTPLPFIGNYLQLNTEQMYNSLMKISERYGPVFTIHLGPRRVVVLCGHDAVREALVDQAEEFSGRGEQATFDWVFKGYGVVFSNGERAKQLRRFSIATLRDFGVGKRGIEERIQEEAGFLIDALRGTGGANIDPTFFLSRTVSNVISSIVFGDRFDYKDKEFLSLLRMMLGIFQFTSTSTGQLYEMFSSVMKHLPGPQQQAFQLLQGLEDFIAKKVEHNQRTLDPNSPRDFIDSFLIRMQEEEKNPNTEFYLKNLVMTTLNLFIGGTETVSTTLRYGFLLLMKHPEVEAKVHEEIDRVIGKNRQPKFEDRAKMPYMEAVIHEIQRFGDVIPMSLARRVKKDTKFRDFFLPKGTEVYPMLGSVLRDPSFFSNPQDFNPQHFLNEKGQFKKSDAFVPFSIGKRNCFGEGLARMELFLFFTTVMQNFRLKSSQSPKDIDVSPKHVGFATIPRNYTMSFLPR

As to `O=C(O)[C@H](O)[C@@H](O)C(=O)O`, the outcome in assay [1] is “inactive”; in [2] it was “inactive”; in assay [3] it was “inactive”; in assay [4] it was “inactive”; in the assay with CD38, CD38 (gene 952) it was “inactive”; in the assay with CD40, CD40 (gene 958), “inactive”. The outcome with CD69, CD69 (gene 969) is “inactive”; in [5], “inactive”; in [6], “inactive”; in assay [7] it was “inactive”; in assay [8], “inactive”; in assay [9], “inactive”. In assay [10], the result was inactive.

In general, AC50 refers to the concentration giving half of the maximal activity seen. Regarding `CC(C)CCCCCCOC(=O)C1CCCCC1C(=O)OCCCCCCC(C)C` (configuration not stated), the outcome is “inactive” in assay [1]; “inactive” in assay [2]; “inactive” in assay [3]; “inactive” in assay [4]; “inactive” in the assay with CD38, CD38 (gene 952); “inactive” with CD40, CD40 (gene 958). Moreover, the outcome was “inactive” with CD69, CD69 (gene 969); “inactive” in [5]; “inactive” in [6]; “inactive” in assay [7]; “inactive” in assay [9]; “inactive” in [10]. The AC50 in assay [8] was 3.51 µM (active).

Turning to `CCN(CC)C(=S)SSC(=S)N(CC)CC`, the concentration at half-maximal activity (AC50) was 30.3 µM (active) in assay [1]; 27.6 µM (active) in assay [2]; 15.4 µM (active) in assay [3]; 28 µM (active) in [4]; 31.7 µM (active) with CD38, CD38 (gene 952); 20 µM (active) with CD69, CD69 (gene 969). The concentration at half-maximal activity (AC50) in assay [5] is 28.4 µM (active); in assay [6], 32.6 µM (active); in assay [7] it was 36.3 µM (active); in [8], 20 µM (active); in [9], 32.5 µM (active); in [10], 30.8 µM (active). For the same compound, the AC50 was 0.405 µM (active) in [12] and 1.2 µM (active) in assay [13]. In addition, the compound was classed as inactive in [11].

Turning to `NC(=O)NN=Cc1ccc([N+](=O)[O-])o1`, the outcome in assay [1] was “inactive”; in assay [2], “inactive”; in assay [3], “inactive”; with CD38, CD38 (gene 952), “inactive”; with CD40, CD40 (gene 958), “inactive”; with CD69, CD69 (gene 969) it was “inactive”. Moreover, the outcome in assay [5], in [6], in assay [7], in assay [8], in assay [9] and in [10] was inactive. The compound was called inactive in [11] and in assay [14]. Further, in assay [4], the AC50 was 12.4 µM (active).

On to `CNC(C)=O`, for which the outcome in assay [1] was “inactive”; in [2], “inactive”; in [3], “inactive”; in [4], “inactive”; in the assay with CD38, CD38 (gene 952), “inactive”; with CD40, CD40 (gene 958) it was “inactive”. Besides, the outcome with CD69, CD69 (gene 969) is “inactive”; in [5], “inactive”; in assay [6], “inactive”; in [7] it was “inactive”; in assay [8], “inactive”; in [9] it was “inactive”. Further, in assay [10], the result was inactive.

With `CC(C)C(=O)Nc1ccc([N+](=O)[O-])c(C(F)(F)F)c1`, the outcome was “inactive” in assay [1]; “inactive” in [2]; “inactive” in assay [3]; “inactive” in assay [4]; “inactive” in the assay with CD40, CD40 (gene 958); “inactive” in assay [5]. Also, the result in assay [6], in assay [7], in assay [8], in [9] and in assay [10] was inactive. In addition, the concentration at half-maximal activity (AC50) was 14.7 µM (active) in the assay with CD38, CD38 (gene 952); 20 µM (active) with CD69, CD69 (gene 969); 5.33 µM (active) in assay [13].

Consider `CCCCCCCCCCCCCCO`, for which the half-maximal activity concentration (AC50) in assay [1] was 31.5 µM (active); in assay [2] it was 33.3 µM (active); in assay [4], 29.6 µM (active); with CD38, CD38 (gene 952) it was 31.1 µM (active); in the assay with CD40, CD40 (gene 958), 34.1 µM (active); with CD69, CD69 (gene 969) it was 30.6 µM (active). The AC50 in assay [5] was 34.2 µM (active); in assay [6] it was 36.3 µM (active); in assay [7], 39.4 µM (active); in assay [8], 30.3 µM (active); in assay [9] it was 31.8 µM (active); in assay [10], 32.4 µM (active). For the same compound, the outcome in [3] was inactive.

As for `NC(N)=O`, the outcome was “inactive” in assay [2]; “inactive” in assay [3]; “inactive” in assay [4]; “inactive” in the assay with CD38, CD38 (gene 952); “inactive” with CD40, CD40 (gene 958); “inactive” in the assay with CD69, CD69 (gene 969). Moreover, the outcome in assay [5], in [6], in assay [7], in assay [8], in [9] and in assay [10] was inactive.

In the case of `NC(=O)N(O)[C@@H]1COc2cc(OCc3ccccc3)ccc21`, the outcome is “inactive” in assay [1]; “inactive” in assay [2]; “inactive” in assay [3]; “inactive” in assay [4]; “inactive” with CD38, CD38 (gene 952); “inactive” with CD40, CD40 (gene 958). In addition, the outcome was “inactive” in the assay with CD69, CD69 (gene 969); “inactive” in [5]; “inactive” in assay [6]; “inactive” in assay [7]; “inactive” in assay [8]; “inactive” in assay [9]. In addition, the outcome in assay [10] and in assay [12] was inactive.
